Each structure is given as a SMILES string.

The test system of the experiment is Perkinsus marinus PRA240. In words: ATP content (proliferation) relative to DMSO control; higher = more parasite growth (less inhibition). The settings on record: 20 µM; 4 days. The procedure:
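Perkinsus marinus PRA240 trophozoites (2-5x10^6 cells/ml, 100 µl, 96-well) were exposed once to MMV Malaria Box compounds at 20 µM (0.1% DMSO) in triplicate. ATP content (ATPlite bioluminescence) was read at day 4 post-exposure and normalised to DMSO + cells control wells (100% activity). Compounds were identified by joining plate and well to the Malaria Box list.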
For `O=C(CSc1ccc2nnc(-c3cccc(F)c3)n2n1)Nc1ccc2c(c1)OCO2`, the ATP content was 102%.
For the molecule `FC(F)(F)c1ccc(Nc2nnnc3ccccc23)cc1`, the ATP content was 44%.
In the case of `CCCCOC(=O)c1ccc(Nc2cc(C)nc3ccc(OC)cc23)cc1`, the ATP content was determined as 93.9%.
Then `CCOc1ccc(C2N(C)c3ccccc3N2C)cc1`, with 131%; and `CC1CCN(Cc2c(O)ccc3cc(-c4nc5ccccc5s4)c(=O)oc23)CC1`, with 124%; and `Nc1ccc(-c2nc3cc(Oc4ccc(Oc5ccc6[nH]c(-c7ccc(N)cc7)nc6c5)cc4)ccc3[nH]2)cc1`, with 74.1%.
Then `COc1ccc(-c2cn3c(C(=O)Nc4ccccc4Cl)c(-c4ccccc4)c4c3n2CCCC4)cc1`, with 99.7%.
On to `COc1ccc2sc(N(Cc3cccnc3)C(=O)c3ccc(C#N)cc3)nc2c1`, for which the ATP content stood at 111%.
The molecule `CCC(C)NCC(O)(c1ccc(Cl)cc1)c1ccc(Cl)cc1` (stereo not given) registered an ATP content of 78.7%.
The value for `Cc1c(C)n(CC(O)CNC2CCCCC2C)c2ccccc12` (stereo not given) was 106%; that for `Cc1cc(Nc2ccc(OCc3ccccc3)cc2)nc2cc(O)ccc12` was 4.92%.
`COc1ccc(Nc2cc(C)nc(NCc3ccccc3)n2)cc1` yielded an ATP content of 93.8%.
On to `Oc1c(CN2CCN(c3ccccc3F)CC2)cc(Br)c2cccnc12`, for which the ATP content worked out at 105%.
The value for `Cc1ccnc(NC(c2cccc(OCc3ccccc3)c2)c2ccc3cccnc3c2O)c1` (stereo not given) was 57.2%; that for `O=C(Nc1ccc(N2CCCCC2)c(Cl)c1)c1ccc(Br)o1` was 33.7%.
On to `Cc1ccc(F)cc1NC(=O)c1cc(Cl)ccc1Nc1ccccc1`, for which the ATP content stood at 113%.
The value for `CN(C)CCNc1cc(-c2ccccc2)nc2ccccc12` was 106%; that for `O=C(NC1CCN(Cc2ccccc2)CC1)c1cc(-c2cccnc2)nc2ccc(Cl)cc12` was 137%.
Turning to `COc1ccc(N2CCN(C(CNC(=O)C3CCCCC3)c3ccc4c(c3)OCO4)CC2)cc1` (stereo not given), the ATP content came to 114%.
The value for `O=C(Nc1ccsc1C(=O)NC1CCCCC1)c1ccc(F)cc1` was 90%.
For `Cc1ccc(C(=O)c2oc3ccc4c(C)cc(=O)oc4c3c2C)cc1`, the ATP content was 123%.
On to `Cc1sc(NC(=O)c2ccccc2)c(C(c2cccs2)N2CCN(c3ccccc3)CC2)c1C` (stereo not given), for which the ATP content worked out at 97.8%.
Then `COc1ccc(-c2nonc2NC(=O)c2cccc(C)c2)cc1OC`, with 82.6%; and `CCCc1c(C)nc2ccc(Br)cc2c1O`, with 58.8%.
For `COc1ccc(C)c2sc(N(Cc3cccnc3)C(=O)c3ccc(C#N)cc3)nc12`, the ATP content came to 87.4%.
The value for `COc1ccc(Nc2nc(NN=Cc3ccc(O)cc3)nc(Nc3ccc([N+](=O)[O-])cc3)n2)cc1` was 39.1%; that for `O=C(NCc1ccco1)C1CCN(S(=O)(=O)c2ccc(Cl)cc2)CC1` was 89.8%.
The molecule `CCOc1cc(Cl)c(C(C)NC(=O)c2cccc(OC)c2)cc1OCC` (stereo not given) returned an ATP content of 85.3%.
The value for `COc1ccc2c(c1)C1(Nc3ccccc3-c3nc4ccccc4n31)C(=O)N2` (stereo not given) was 113%; that for `O=C(NCc1ccco1)C1CCN(S(=O)(=O)c2ccc(Br)cc2)CC1` was 147%; that for `OC1=C2C(=Nc3ccccc3SC2c2ccc(Br)cc2)c2ccccc21` (stereo not given) was 45.9%.
Molecule `Oc1ccc(Cl)cc1CNc1nc2ccccc2[nH]1` returned an ATP content of 49.7%.
The value for `O=C(Nc1ccc(CN2CCOCC2)cc1)c1ccc(-c2cc(Cl)ccc2Cl)o1` was 122%.
As for `Cc1cc(N2CCCC2)nc(Nc2ccc(NC(=O)CCc3ccccc3)cc2)n1`, the ATP content was 119%.
`Cc1ccc2c(C)nc(Nc3nc(C)cc(-c4ccccc4)n3)nc2c1` had an ATP content of 93%.
Consider `COc1ccc(C(=O)C2CC2c2ccc(Cl)cc2)cc1` (stereo not given), for which the ATP content was 199%.
For `CCCCCn1c(=N)n(CC(O)COc2cccc(C)c2)c2ccccc21` (stereo not given), the ATP content is 127%.
Then `COc1ccc(C(=O)C(CCC(CNC(C)(C)C)C(=O)c2ccc(OC)cc2)CNC(C)(C)C)cc1` (stereo not given), with 120%; and `CCC(O)c1ccc(Br)cc1NC(=O)c1cccc(Cl)c1` (stereo not given), with 127%.
Then `CC(=O)Nc1nnc(SCc2c(C)cc(C(C)(C)C)cc2C)s1`, with 84.2%.
